Inconclusive results are not listed. Activity calls are given as the source filed them. The calls were made as follows, unless noted: active = hit-call score of the fitted dose curve at least 0.9, where 1 is the maximum; inactive = score below 0.9.

A short description of experiment [1]: TAMU_PeakParms_SingleDonor1434_Asystole: Texas A&M University (TAMU) 1.5-hr Human Induced Pluripotent Stem Cell (iPSC)-derived Cardiomyocytes Calcium (Ca+2) Flux Assay for Cardiotoxicity: Asystole (quiescence of beating) (AID 2284328; active = hit-call score of the fitted dose curve at least 0.9, where 1 is the maximum). The method in brief:
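Human iPSC-derived cardiomyocytes (donor 1434) were exposed to 0.2, 1, 10 and 100 uM compound in 0.5% DMSO for 90 min at 37C. Ca2+-dye fluorescence gave average peak frequency; POD is EC95, a 95% beat-rate drop versus DMSO.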

The nature of experiment [2]: IUF_NPC2-5_cytotoxicity_120hr: Cytotoxicity Assessment at 120 hours in the Leibniz Research Institute for Environmental Medicine (IUF) Neural Progenitor Cell Migration and Differentiation Assay (NPC2-5) (AID 2284307; active = hit-call score of the fitted dose curve at least 0.9, where 1 is the maximum;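 as to AC50: LDH released into supernatant as membrane damage marker via resorufin fluorescence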). In short, it runs like this: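 Human fetal neural progenitor spheres (0.3 mm, GW 16-19 cortex) were plated on poly-D-lysine/laminin in N2 differentiation medium and exposed for 120 h, with half-medium refresh at day 3. LDH release into supernatant was read by resorufin fluorescence.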

The nature of experiment [3]: IUF_NPC2-5_cell_number_120hr: Cell Number Assessment at 120 hours in the Leibniz Research Institute for Environmental Medicine (IUF) Neural Progenitor Cell Migration and Differentiation Assay (NPC2-5) (AID 2284308).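 Also: count of Hoechst-stained nuclei in migration zone around plated human neural progenitor spheres.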 The method in brief:
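Primary human fetal neural progenitor spheres (GW 16-19, 0.3 mm) plated on poly-D-lysine/laminin in N2 differentiation medium, exposed from day 0 for 120 h with half-medium refresh at day 3; Hoechst-positive nuclei counted in migration area versus DMSO control.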

The nature of experiment [4]: IUF_NPC2-5_viability_120hr: Viability Assessment at 120 hours in the Leibniz Research Institute for Environmental Medicine (IUF) Neural Progenitor Cell Migration and Differentiation Assay (NPC2-5) (AID 2284312). The method in brief:
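Human fetal (GW 16-19) neural progenitor spheres of 0.3 mm were plated on poly-D-lysine/laminin in N2 differentiation medium and exposed from day 0 for 120 h, with half-medium refresh at day 3. Viability was read as alamar blue resazurin-to-resorufin fluorescence against DMSO.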

A short description of experiment [5]: CCTE_Mundy_HCI_iCellGluta_NOG_NeuriteLength: CCTE's Neurite Outgrowth Assay in iCellGluta cells for Neurite Length, Mundy Lab (AID 2284318; active = hit-call score of the fitted dose curve at least 0.9, where 1 is the maximum). In short, it runs like this:
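Automated high-content imaging of betaIII-tubulin (Alexa Fluor-488) and Hoechst-stained cells gave neurite length, normalized to the DMSO baseline.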

Experiment [6] is described as follows: CCTE_Deisenroth_5AR_NBTE_donor: CCTE's 5alpha-reductase NanoBRET Target Engagement Assay […], Deisenroth Lab (AID 2284319). To be noted: actives raise or lower the signal. The method in brief:
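In this secondary endpoint, donor luminescence from SRD5A2-NanoLuc in transfected HEK293T flags artifacts. Test chemical (10 nM - 29.9 uM) is present five hours, tracer the last two; mock-tracer wells run plate-matched; data fitted bidirectionally against DMSO.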
(In BRET a luciferase serves as donor, and the signal depends on an acceptor being close.)

Experiment [7] in a line: CCTE_Deisenroth_5AR_NBTE_acceptor: CCTE's 5alpha-reductase NanoBRET Target Engagement Assay - Autofluorescence Screen, Deisenroth Lab (AID 2284321).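 Also: compound fluorescence in the acceptor channel under 460 nm excitation flags autofluorescence artifacts.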 Particulars: actives raise or lower the signal. The method in brief: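 HEK293T cell-based NanoBRET assay read 5 h after dosing; this acceptor channel serves as an autofluorescence artifact screen. Chemicals at nominal 100 uM were scanned in three independent runs (n=3), excitation 460 nm. Fitting was bidirectional versus DMSO baseline.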

The subject of a further experiment is SRD5A2 (gene 6716). Description: CCTE_Deisenroth_5AR_NBTE_ratio: CCTE's 5alpha-reductase NanoBRET Target Engagement Assay - Ratio, Deisenroth Lab (AID 2284322). Particulars: actives raise or lower the signal. The method in brief: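 HEK293T transiently expressing SRD5A2-NanoLuc; cells exposed to chemical (8-point, 10 nM - 29.9 uM) for 5 h total, testosterone tracer added for final 2 h. NanoBRET acceptor/donor ratio (650/460 nm), bidirectional fit vs DMSO.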

Experiment [8] is described as follows: IUF_NPC1_cytotoxicity_72hr: Cytotoxicity Assessment at 72 hours in the Leibniz Research Institute for Environmental Medicine (IUF) Neural Progenitor Cell Proliferation Assay (NPC1) (AID 2284332; active = hit-call score of the fitted dose curve at least 0.9, where 1 is the maximum;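 also: rising LDH signal means more cytotoxicity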). The method in brief:
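Spheres of primary human neural progenitors are plated one per well on day 0 in growth-factor medium and dosed at once. After three days at 37C, supernatant LDH is measured fluorimetrically via resazurin reduction.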

The subject of the next experiment is TTR (gene 7276). The experiment can be described thus: CCTE_GLTED_hTTR_0.5uM: CCTE's human Transthyretin (hTTR) Inhibition Assay, with 0.5uM TTR, Great Lakes Toxicology and Ecology Division (GLTED) Lab (AID 2284320). The method in brief: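 Cell-free displacement assay in which human TTR at 0.5 uM was incubated with test chemical for 2 h. Displacement of the ANSA probe was read by fluorescence at 380 nm excitation/475 nm emission. Loss of signal was fitted in the positive direction versus DMSO.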

The test system of experiment [9] is Brachyury (BRA) Protein Expression, Deisenroth Lab, TBXT (gene 6862). Description: CCTE_Deisenroth_DEVTOX-GLR_legacy_Bra: (Legacy) CCTE's DevTox GLR-Endo Assay Evaluation of Brachyury (BRA) Protein Expression, Deisenroth Lab (AID 2284329). In short, it runs like this: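 RUES2-GLR human pluripotent cells differentiated 48 h with two 24-h-interval chemical exposures (1 nM - 200 uM, 10 points); fixed, nuclear-stained, imaged. Bra+ cell percentage (intensity 5x BMAD above pluripotent control median) fitted relative to 0.2% DMSO.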

Experiment [10] can be described thus: CCTE_Deisenroth_DEVTOX-GLR_legacy_CellCount: (Legacy) Viability Assessment in CCTE's DevTox GLR-Endo Assay, Deisenroth Lab (AID 2284331). To be noted: actives raise or lower the signal. In short, it runs like this:
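Seed RUES2-GLR 24 h; differentiate 48 h, dosing at 0 and 24 h; fix, stain nuclei; image 5 fields/well; count nuclei. Conc. 1 nM - 200 uM, single technical replicate, n=4 experiments; bidirectional fit vs 0.2% DMSO.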

The nature of experiment [11]: VALA_TUBHUV_Agonist_CellCount: Viability Assessment in the VALA Sciences human Umbilical Vein Endothelial Tubule Formation (TUBHUV) Agonism Assay (AID 2284309; active = hit-call score of the fitted dose curve at least 0.9, where 1 is the maximum). In short, it runs like this: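 HUVEC co-cultured 1:3 with HDF for 3 days in 10 ng/ml VEGF, then compounds added in VEGF medium for a further 3 days (72 h). Nuclear-stain/CD31 imaging cell count. Positive-direction fit versus 0.1% DMSO vehicle.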

Experiment [12] is described as follows: VALA_TUBHUV_Antagonist_CellCount: Viability Assessment in the VALA Sciences human Umbilical Vein Endothelial Tubule Formation (TUBHUV) Antagonism Assay (AID 2284310; active = hit-call score of the fitted dose curve at least 0.9, where 1 is the maximum). The method in brief:
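HUVEC co-cultured with HDF (1:3) 3 days in 10 ng/ml VEGF, then 3 days with compounds in VEGF medium. Fixed, nuclear stain and CD31 immunofluorescence, imaged; cell counts fitted versus 0.1% DMSO, loss of signal read as lower viability.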

The nature of experiment [13]: VALA_MIGHUV2_Bcatenin: VALA Sciences human Umbilical Vein Endothelial Cell Migration (MIGHUV) Assay, Nuclear Translocation of beta-Catenin after Recovery (AID 2284315; active = hit-call score of the fitted dose curve at least 0.9, where 1 is the maximum). The method in brief:
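HUVEC (4000 cells/well) scratch-wounded, dosed within 30 min over 6 concentrations in triplicate, recovered 24 h. After fixation, Hoechst and anti-beta-catenin immunofluorescence imaged for nuclear CTNB. Gain of signal versus 0.1% DMSO.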

The nature of experiment [14]: VALA_MIGHUV2_WoundArea: VALA Sciences human Umbilical Vein Endothelial Cell Migration (MIGHUV) Assay, Area of Scratch Wound after Recovery (AID 2284316; active = hit-call score of the fitted dose curve at least 0.9, where 1 is the maximum). In short, it runs like this: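 HUVEC seeded at 9000 cells/well, scratched after 24 h; test chemical added within 30 min, 6-point concentration response in triplicate (0.1% DMSO vehicle). After 24 h wound recovery, cells fixed and Hoechst-stained nuclei in wound area imaged; Cytochalasin D reference control.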

A short description of experiment [15]: VALA_TUBHUV_Antagonist_TubuleLength: VALA Sciences human Umbilical Vein Endothelial Tubule Formation (TUBHUV) Antagonism Assay (AID 2284325; active = hit-call score of the fitted dose curve at least 0.9, where 1 is the maximum). In short, it runs like this: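 HUVEC–HDF co-culture (1:3) pre-grown 3 days with 10 ng/ml VEGF, then 3 days with compound plus VEGF. Fixed, nuclear and CD31 stained; total tubule length by imaging versus 0.1% DMSO; suramin 100 uM positive control.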

Experiment [16] is described as follows: VALA_TUBHUV_Agonist_TubuleLength: VALA Sciences human Umbilical Vein Endothelial Tubule Formation (TUBHUV) Agonism Assay (AID 2284337; active = hit-call score of the fitted dose curve at least 0.9, where 1 is the maximum). In short, it runs like this:
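HUVEC co-cultured with fibroblasts (1:3) 3 days in 10 ng/ml VEGF, then 3 days with compound plus VEGF; 0.1 % DMSO neutral control. Fixed, nuclear and CD31 stained; tubule length by fluorescence imaging.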

Experiment [17] is described as follows: VALA_TUBIPS_Agonist_CellCount: Viability Assessment in the VALA Sciences human iPS-derived Endothelial Tubule Formation (TUBIPS) Agonism Assay (AID 2284338; active = hit-call score of the fitted dose curve at least 0.9, where 1 is the maximum).

Turning to `CCC1(c2ccccc2)C(=O)N=C(O)NC1=O` (stereo not drawn), the outcome in [1] was inactive.

Regarding `CCOP(=S)(OCC)SCSCC`, the call in experiment [2], in experiment [3], in experiment [4], in experiment [5], in experiment [6] and in [7] was inactive. For the same compound, the outcome (with SRD5A2 (gene 6716); in experiment [8]) was inactive.

Regarding `OCC(F)(F)OC(F)(F)C(F)(F)OC(F)(F)CO`, the AC50 (usually the concentration at which the activity in the assay is half-maximal) with TTR (gene 7276) was 40.1 µM (active).

As to `O=P1(N(CCCl)CCCl)NCCCO1` (stereo not drawn), the outcome in [9] and in [10] was inactive.

Consider `O=C(O)C(F)(F)OC(F)(F)C(F)(F)OC(F)(F)C(=O)O`, for which the outcome in [5] was inactive. Further, the AC50 with TTR (gene 7276) was 0.746 µM (active).

With `OCC(F)(F)OC(F)(F)C(F)(F)OC(F)(F)C(F)(F)OC(F)(F)F`, the AC50 in the experiment on TTR (gene 7276) was 51.7 µM (active).

On to `COC(=O)C(F)(F)C(F)(F)OC(F)(C(F)(F)F)C(F)(F)OC(F)=C(F)F` (stereo not drawn), for which the AC50 in the experiment with TTR (gene 7276) was 0.977 µM (active).

Consider `O=S1(=O)OCC2C(CO1)C1(Cl)C(Cl)=C(Cl)C2(Cl)C1(Cl)Cl` (stereo not drawn), for which the compound was called inactive in [2], in experiment [3], in experiment [4] and in experiment [8].

For the compound `CCCCC(CC)COP(=O)(Oc1ccccc1)Oc1ccccc1` (stereo not drawn), the compound was called inactive in experiment [2], in experiment [3], in experiment [4] and in experiment [1].

For the compound `O=S(=O)(F)C(F)(F)C(F)(F)C(F)(F)C(F)(F)C(F)(F)C(F)(F)C(F)(F)C(F)(F)F`, the AC50 with TTR (gene 7276) is 55 µM (active).

As to `c1ccc2c(c1)Nc1ccccc1S2`, the compound was classed as inactive in [6] and in [7]. In the experiment on SRD5A2 (gene 6716), the AC50 is 23.7 µM (active).

In the case of `ClC1=C(Cl)C2(Cl)C3C(Cl)C(Cl)CC3C1(Cl)C2(Cl)Cl` (stereo not drawn), the compound was called inactive (in experiment [6]; in experiment [7]; in the experiment on SRD5A2 (gene 6716)).

For the compound `CC(C)(C)c1ccccc1OP(=O)(Oc1ccccc1)Oc1ccccc1`, the AC50 in experiment [2] is 1.98 µM (active). Further, the call in [3], in experiment [4], in [1] and in [8] was inactive.

With `Cc1ccc(N)cc1N`, the compound was called inactive in experiment [11], in [12], in experiment [13], in experiment [14], in experiment [15] and in [17]. Besides, the AC50 in experiment [16] is 7.57 µM (active).

These data come from PubChem BioAssay (EPA / NIEHS).
